From PubChem BioAssay (EPA / NIEHS)
Values joined by “and” are separate entries in the source; they are usually repeats but may differ in a detail not shown here. Equal entries are not always repeated. More than one record can exist for a structure, and the calls need not agree. Active and inactive are the calls of the source. How the source made its calls: active means hit-call score of the fitted dose curve at least 0.9, where 1 is the maximum; inactive means score below 0.9.

How the values were obtained:
[1] = ATG_CRE_CIS: Attagene CIS-FACTORIAL HepG2 Assay for human cAMP Responsive Element (CRE) binding protein 3 (AID 2282926); settings: HepG2 CRE cis-reporter, Attagene multiplexed mRNA; actives raise or lower the signal
Method in brief: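 Readout: fluorescently labelled reporter transcripts resolved by capillary electrophoresis after RT-PCR, taken 24 h post-dosing in transfected HepG2. Endogenous transcription factor activity drives each cis-element reporter; gain or loss of signal fitted relative to DMSO control.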

[2] = target: CCAAT/enhancer-binding protein beta (Homo sapiens) (UniProt P17676); test: ATG_C_EBP_CIS: Attagene CIS-FACTORIAL HepG2 Assay for human CCAAT/Enhancer Binding Protein (C/EBP) beta (AID 2282927); settings: HepG2 Attagene cis-factorial transcription factor reporter; actives raise or lower the signal
Chain of CCAAT/enhancer-binding protein beta (Homo sapiens) (P17676 whole entry, looked up): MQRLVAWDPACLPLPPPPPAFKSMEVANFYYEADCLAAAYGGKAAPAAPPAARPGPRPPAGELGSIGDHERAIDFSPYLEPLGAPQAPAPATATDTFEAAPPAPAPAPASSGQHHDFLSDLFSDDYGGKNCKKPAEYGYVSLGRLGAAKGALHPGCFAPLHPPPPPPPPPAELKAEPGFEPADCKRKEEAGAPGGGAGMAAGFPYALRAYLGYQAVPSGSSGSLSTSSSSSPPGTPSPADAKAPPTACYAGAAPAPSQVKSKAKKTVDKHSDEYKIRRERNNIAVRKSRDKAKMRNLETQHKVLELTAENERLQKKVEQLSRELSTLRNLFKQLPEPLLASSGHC
Method in brief: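 HepG2 transiently transfected with multiplexed reporter units under cis-regulatory promoters reporting endogenous C/EBPb activity. After 24 h exposure, reporter mRNA assayed by RT-PCR, fluorescent labelling, HpaI digestion and capillary electrophoresis; bidirectional fitting versus DMSO.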

[3] = ATG_CMV_CIS: Attagene CIS-FACTORIAL HepG2 Assay for human CMV (Internal Marker) (AID 2282928); settings: HepG2 CMV promoter reporter, transcription factor profiling; actives raise or lower the signal;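 further: endpoint acts as a background internal control marker rather than a target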
Method in brief: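 24 h chemical treatment, HepG2 with transient multi-reporter transfection; RNA → oligo(dT) RT → PCR → 6-FAM extension → HpaI digest → CE fluorescence. Bidirectional fit, DMSO negative control.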

[4] = ATG_DR4_LXR_CIS: Attagene CIS-FACTORIAL HepG2 Assay for human Liver X Receptor (LXR), DR4 submotif (AID 2282929); settings: HepG2 Attagene DR4 cis-reporter, mRNA transcription; AC50: actives raise or lower the signal unless noted; outcome: actives raise or lower the signal unless noted
Method in brief: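 DR4 cis-reporter in HepG2, 24 h exposure. Detection: RT-PCR, 6-FAM labelling, CE fragment analysis. Endpoint fitted bidirectionally, DMSO = baseline.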

[5] = target: Aryl hydrocarbon receptor (Homo sapiens) (UniProt P35869); test: ATG_Ahr_CIS: Attagene CIS-FACTORIAL HepG2 Assay for human Aryl Hydrocarbon Receptor (Ahr) (AID 2282930); settings: HepG2 AhR cis-factorial reporter transcription; actives raise or lower the signal
Chain of Aryl hydrocarbon receptor (Homo sapiens) (P35869 whole entry, looked up): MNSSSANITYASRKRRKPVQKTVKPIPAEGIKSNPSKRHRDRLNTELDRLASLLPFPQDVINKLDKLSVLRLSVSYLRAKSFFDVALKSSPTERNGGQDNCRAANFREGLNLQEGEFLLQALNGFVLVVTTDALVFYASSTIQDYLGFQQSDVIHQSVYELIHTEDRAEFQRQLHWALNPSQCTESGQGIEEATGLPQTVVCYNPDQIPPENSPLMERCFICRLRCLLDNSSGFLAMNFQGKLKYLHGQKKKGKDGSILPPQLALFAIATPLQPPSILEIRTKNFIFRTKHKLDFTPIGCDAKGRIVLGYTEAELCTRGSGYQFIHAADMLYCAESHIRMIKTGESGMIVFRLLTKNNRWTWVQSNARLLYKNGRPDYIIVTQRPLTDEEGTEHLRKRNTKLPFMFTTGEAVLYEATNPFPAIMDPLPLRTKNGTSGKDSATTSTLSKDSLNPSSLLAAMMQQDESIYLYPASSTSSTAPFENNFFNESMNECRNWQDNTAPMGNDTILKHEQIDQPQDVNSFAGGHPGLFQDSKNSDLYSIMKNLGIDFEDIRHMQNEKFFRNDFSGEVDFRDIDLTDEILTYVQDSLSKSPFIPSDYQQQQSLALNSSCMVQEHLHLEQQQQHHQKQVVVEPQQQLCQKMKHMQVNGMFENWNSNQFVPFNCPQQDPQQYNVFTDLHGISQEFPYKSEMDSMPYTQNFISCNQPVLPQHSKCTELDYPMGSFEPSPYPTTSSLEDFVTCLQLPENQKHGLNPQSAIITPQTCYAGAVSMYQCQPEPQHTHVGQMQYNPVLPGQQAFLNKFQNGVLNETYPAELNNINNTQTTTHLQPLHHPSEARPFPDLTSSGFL
Method in brief: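 HepG2 cells transiently transfected with cis-element-driven multiplexed reporter units; endogenous AhR activity read as reporter mRNA 24 h after dosing, via RT-PCR, 6-FAM labelling, HpaI digestion and capillary electrophoresis. Bidirectional fit relative to DMSO.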

[6] = ATG_AP_1_CIS: Attagene CIS-FACTORIAL HepG2 Assay for human Activator Protein 1 (AP-1) (AID 2282931); settings: HepG2 Attagene cis-factorial AP-1 reporter mRNA; actives raise or lower the signal
Method in brief: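 Cis-regulated reporter units transiently expressed in HepG2 report endogenous transcription-factor activity. Signal: reporter mRNA at 24 h, via RT-PCR and fluorescent capillary electrophoresis. Endpoint derived by bidirectional fitting, DMSO as negative control.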

[7] = ATG_AP_2_CIS: Attagene CIS-FACTORIAL HepG2 Assay for human Activator Protein 2 (AP-2) (AID 2282932); settings: HepG2 AP-2 cis-reporter, Attagene transcription factor profiling; AC50: actives raise or lower the signal unless noted; outcome: actives raise or lower the signal unless noted
Method in brief: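 Read-out: fluorescent reporter mRNA via RT-PCR and capillary electrophoresis, 24 h post-dose in transiently transfected HepG2. Endogenous factors drive cis-promoter reporters; gain or loss of signal fitted bidirectionally against DMSO.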

[8] = ATG_BRE_CIS: Attagene CIS-FACTORIAL HepG2 Assay for human Bone Morphogenetic Protein (BMP) Response Element (BRE) (AID 2282933); settings: HepG2 BMP response element reporter, Attagene transcription factor profiling; actives raise or lower the signal
Method in brief: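 Transient MRTU transfection of human HepG2 liver cells; 24 h compound treatment; total RNA isolated, reverse-transcribed, PCR-amplified, 6-FAM labelled, HpaI-cut, capillary electrophoresis. DMSO = negative control/baseline, bidirectional fit.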

[9] = target: Transcription factor E2F1 (Homo sapiens) (UniProt Q01094); test: ATG_E2F_CIS: Attagene CIS-FACTORIAL HepG2 Assay for human E2F Transcription Factor 1 (AID 2282935); settings: HepG2 Attagene cis-reporter, E2F reporter RNA transcripts; actives raise or lower the signal
Chain of Transcription factor E2F1 (Homo sapiens) (Q01094 whole entry, looked up): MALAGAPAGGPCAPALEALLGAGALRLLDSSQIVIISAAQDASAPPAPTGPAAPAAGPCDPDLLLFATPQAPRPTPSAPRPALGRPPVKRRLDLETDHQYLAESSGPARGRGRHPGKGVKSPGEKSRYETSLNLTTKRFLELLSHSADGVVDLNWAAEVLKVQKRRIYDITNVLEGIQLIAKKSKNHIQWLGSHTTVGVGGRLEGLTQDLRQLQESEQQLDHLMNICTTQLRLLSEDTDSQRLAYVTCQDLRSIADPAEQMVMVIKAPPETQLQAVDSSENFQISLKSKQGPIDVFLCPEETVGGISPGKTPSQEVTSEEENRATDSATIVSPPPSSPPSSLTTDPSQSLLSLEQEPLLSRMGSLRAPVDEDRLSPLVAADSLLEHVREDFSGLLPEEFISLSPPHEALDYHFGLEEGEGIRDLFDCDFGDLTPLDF
Method in brief: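 Transient MRTU transfection of HepG2; 24 h compound exposure; RNA → oligo(dT) RT → PCR → FAM label → HpaI cut → CE fluorescence. Gain/loss of signal fit against DMSO.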

[10] = ATG_E_Box_CIS: Attagene CIS-FACTORIAL HepG2 Assay for human Enhancer Box (E-box) (AID 2282936); settings: HepG2 E-box cis-reporter transcription, actives raise or lower the signal
Method in brief: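 Transiently transfected HepG2, endogenous TF-driven reporters, 24 h dosing. Readout: RT-PCR plus capillary electrophoresis of fluorescent reporter fragments. Gain or loss of signal fitted bidirectionally against DMSO baseline.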

[11] = ATG_M_61_CIS: Attagene CIS-FACTORIAL HepG2 Assay for M61 Transcription Factor (Internal Marker) (AID 2282937); settings: HepG2 Attagene CIS-FACTORIAL M61 internal marker reporter; actives raise or lower the signal
Method in brief: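 Background-control endpoint: HepG2 cells with cis-regulated reporter constructs, 24 h exposure, reporter mRNA detected via fluorescent primer extension and capillary electrophoresis; values from bidirectional fitting with DMSO baseline.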

[12] = target: Retinoic acid receptor alpha (Homo sapiens) (UniProt P10276); test: ATG_DR5_RAR_CIS: Attagene CIS-FACTORIAL HepG2 Assay for human Retinoic Acid Receptor Alpha (RARE), DR5 submotif (AID 2282934); settings: HepG2 Attagene cis-factorial RARE DR5 reporter, mRNA; actives raise or lower the signal
Chain of Retinoic acid receptor alpha (Homo sapiens) (P10276 whole entry, looked up): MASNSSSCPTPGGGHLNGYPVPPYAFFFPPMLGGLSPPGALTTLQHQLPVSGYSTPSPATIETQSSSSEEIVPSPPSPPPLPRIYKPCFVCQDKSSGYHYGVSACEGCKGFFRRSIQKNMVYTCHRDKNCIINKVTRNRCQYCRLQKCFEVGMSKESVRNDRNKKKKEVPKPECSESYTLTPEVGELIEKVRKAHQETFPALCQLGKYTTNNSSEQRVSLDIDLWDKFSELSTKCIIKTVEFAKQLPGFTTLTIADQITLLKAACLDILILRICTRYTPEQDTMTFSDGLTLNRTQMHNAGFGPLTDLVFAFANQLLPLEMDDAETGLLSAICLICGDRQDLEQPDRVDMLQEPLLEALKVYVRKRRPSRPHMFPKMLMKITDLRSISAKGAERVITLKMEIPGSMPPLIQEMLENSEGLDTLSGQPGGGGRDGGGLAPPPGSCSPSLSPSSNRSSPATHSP
Method in brief: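 HepG2 cells transiently transfected with multiplexed reporter units; DR5 cis-element drives reporter through endogenous transcription factors. After 24 h dosing, reporter mRNA quantified by RT-PCR, fluorescent labeling, HpaI digestion and capillary electrophoresis; bidirectional fitting versus DMSO.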

Measured: AC50

NC(=NCCCCCCN=C(N)/N=C(\N)Nc1ccc(Cl)cc1)/N=C(\N)Nc1ccc(Cl)cc1
inactive: [1] | [2] | [3] | [4] | [5] | [6] | [7] | [8] | [9] | [10] | [11]
active: [1] 24 µM | [2] 24.6 µM | [3] 163 µM and 166 µM | [5] 21.9 µM | [6] 49.5 µM | [7] 16.9 µM | [8] 3.85 µM and 3.17 µM | [9] 48.6 µM | [10] 26.8 µM and 23.9 µM

FC(OC(F)(F)C(F)(F)C(F)(F)F)C(F)(F)F (stereo not given)
inactive: [1] | [2] | [3] | [4] | [5] | [6] | [7] | [8] | [12] | [9] | [10] | [11]

CCCCCCCC(OC)OC
inactive: [1] | [2] | [3] | [4] | [5] | [6] | [7] | [8] | [12] | [9] | [10] | [11]

CN(CCO)S(=O)(=O)C(F)(F)C(F)(F)C(F)(F)C(F)(F)C(F)(F)C(F)(F)C(F)(F)C(F)(F)F
inactive: [1] | [2] | [3] | [4] | [5] | [6] | [7] | [8] | [12] | [9] | [10] | [11]

C[C@]12CC[C@@H]3c4ccc(O)cc4CC[C@H]3[C@@H]1C[C@@H](O)[C@@H]2O
active: [3] 64.6 µM | [4] 26.3 µM | [7] 24.9 µM
inactive: [1] | [2] | [3] | [4] | [5] | [7] | [8] | [12] | [9] | [10] | [11]

COC(=O)C(F)(F)C(F)(F)C(F)(F)C(F)(F)C(F)(F)F
inactive: [1] | [2] | [3] | [4] | [5] | [6] | [7] | [8] | [12] | [9] | [10] | [11]

C=C(c1ccc(C(=O)O)cc1)c1cc2c(cc1C)C(C)(C)CCC2(C)C
inactive: [1] | [2] | [3] | [4] | [5] | [8] | [9] | [10] | [11]
active: [1] 31.9 µM | [2] 0.0309 µM | [3] 4.89 µM | [4] 2.99 µM | [7] 18.3 µM and 34.7 µM | [9] 31 µM | [10] 19 µM

c1cc2cccc3c4cccc5cccc(c(c1)c23)c54
active: [5] 17.6 µM
inactive: [1] | [2] | [3] | [4] | [6] | [7] | [8] | [12] | [9] | [10] | [11]
